A short description of assay [1]: Cell Viability - Mesenchymal (AID 546).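 Note: cells exposed to compound for 40 hours before reading.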 Note: potency is the fitted concentration of half-maximal effect. As to conditions: mesenchymal cells viability, qHTS; activity change, negative = cytotoxicity: at 91.7 µM (top of the series). The method, boiled down:
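In this qHTS cytotoxicity format, glomerulus-derived human mesenchymal kidney cells received compound for 40 hr, then luciferase-based ATP quantitation. Concentration-response data were fitted with the Hill equation.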
On the technique in general: In qHTS, concentration-response curves come from the screen itself.

A short description of assay [2]: Cell Viability - LYMP2-003 (AID 965).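 For activity change, negative = cytotoxicity: 0% = DMSO only and full effect = 92 µM tetraoctylammonium bromide.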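 Note: cells exposed to compounds for 24 h before reading; nearly all actives have a fitted effect of over 50% in size.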 Note: potency is the fitted concentration of half-maximal effect. The method, boiled down: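 Human lymphoblastoid cells (2500/well) were pre-incubated 5 hr at 37 C, then exposed to compounds over a concentration range for 24 hr at 37 C. Intracellular ATP was read by CellTiter-Glo luminescence; AC50 came from Hill-equation fits.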
The nature of assay [3]: Cell Viability - LYMP2-011 (AID 969). Note: nearly all actives have a fitted effect of over 60% in size. Note: potency is the fitted concentration of half-maximal effect. The method, boiled down: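 In this qHTS cytotoxicity format, compounds are tested across concentrations on human lymphoblastoid cells in complete medium for 24 hours at 37 C. Viability is taken as cellular ATP measured by luciferase luminescence.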
The nature of assay [4]: Cell Viability - LYMP2-013 (AID 970). Note: nearly all actives have a fitted effect of over 55% in size. Note: potency is the fitted concentration of half-maximal effect. The essentials:
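Cytotoxicity is scored as a concentration-dependent drop in intracellular ATP in human lymphoblastoid cells after 24 hr compound exposure at 37 C. ATP is quantified by luciferase luminescence, and AC50 values come from Hill-equation modeling.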

Assay [5] in a line: Cell Viability - LYMP2-021 (AID 974). For activity change, negative = cytotoxicity: % is set by controls: 0 for no effect and ±100 for the full control effect.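 Note: compound exposure lasts 24 hours at 37 °C; nearly all actives have a fitted effect of over 55% in size.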 Note: potency is the fitted concentration of half-maximal effect. The essentials: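 Loss of cellular ATP, measured with a luciferase-based CellTiter-Glo readout, serves as the toxicity signal in human lymphoblastoid cells treated for 24 hours at 37 C. Potency is reported as AC50 from a standard Hill model.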
Assay [6] is described as follows: Cell Viability - LYMP2-008 (AID 980). For activity change, negative = cytotoxicity: % is set by controls: 0 for no effect and ±100 for the full control effect. Note: nearly all actives have a fitted effect of over 60% in size. Note: potency is the fitted concentration of half-maximal effect. The method, boiled down: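 Cells seeded at 2500/well and rested 5 hr at 37 C; compounds added over a concentration range and incubated 24 hr at 37 C; CellTiter-Glo added, 30 min at room temperature; luminescence read and AC50 fitted with Hill model.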
The nature of assay [7]: Cell Viability - LYMP2-012 (AID 982).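 For activity change, negative = cytotoxicity: 0% = DMSO only and full loss = 92 µM tetraoctylammonium bromide.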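 Note: cellular ATP by luciferase luminescence where a drop means cytotoxicity; cells exposed to compound for one day before reading; nearly all actives have a fitted effect of over 55% in size.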 Note: potency is the fitted concentration of half-maximal effect.
The nature of assay [8]: Cell Viability - LYMP2-014 (AID 983).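 For activity change, negative = cytotoxicity: plate controls were DMSO only for no effect and 92 µM tetraoctylammonium bromide for full effect.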 Note: nearly all actives have a fitted effect of over 50% in size. Note: potency is the fitted concentration of half-maximal effect. The method, boiled down: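 Cells are plated at 2500/well and left 5 hr at 37 C. Compounds are added across a concentration range and incubated 24 hr at 37 C in complete medium. CellTiter-Glo is added, and luminescence is read after 30 min at room temperature.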
The nature of assay [9]: Cell Viability - LYMP2-016 (AID 984). For activity change, negative = cytotoxicity: % is set by controls: 0 for no effect and ±100 for the full control effect. Note: nearly all actives have a fitted effect of over 55% in size. Note: potency is the fitted concentration of half-maximal effect. The essentials: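 Human lymphoblastoid cells (LYMP2-016), 2500/well in complete medium, preincubated 5 hr at 37 C, then compound-treated 24 hr at 37 C. Intracellular ATP read by CellTiter-Glo luminescence after 30 min at room temperature; AC50 from Hill-equation concentration-response fits.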
A short description of assay [10]: Cell Viability - LYMP2-024 (AID 988).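 For activity change, negative = cytotoxicity: plate controls were DMSO only for no effect and 92 µM tetraoctylammonium bromide for full effect.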 Note: nearly all actives have a fitted effect of over 60% in size. Note: potency is the fitted concentration of half-maximal effect. The essentials:
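qHTS cytotoxicity, human lymphoblastoid line, complete medium; 24 h cpd treatment, 37 C; CellTiter-Glo ATP luminescence readout; tetraoctylammonium bromide positive control; AC50 via Hill fit.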

Assay [11] can be described thus: Cell Viability - LYMP2-026 (AID 989). Note: nearly all actives have a fitted effect of over 50% in size. Note: potency is the fitted concentration of half-maximal effect. The essentials: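 Cells are seeded at 2500 per well and held 5 hr at 37 C. Compounds are added in concentration series for 24 hr, then CellTiter-Glo reagent is applied and luminescence read.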
Assay [12] in a line: Cell Viability - LYMP1-002 - Assay at 40 hr (AID 994). Note: nearly all actives have a fitted effect of over 60% in size. Note: potency is the fitted concentration of half-maximal effect. The essentials:
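Cells are plated at 2500 per well and rested 5 hr at 37 C. Compounds are added and incubated 40 hr at 37 C. CellTiter-Glo reagent is added for 30 min at room temperature before luminescence is read.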

Assay [13] in a line: qHTS assay for small molecule antagonists of retinoid X receptor alpha signaling (AID 588546; active = well fitted inhibition curve with a large enough effect in the signal ratio, with a control signal flat, not every such curve was filed as active; the % refers to the signal ratio; note: potency is the fitted concentration of half-maximal effect;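 for max response: cells stimulated with 9-cis-retinoic acid as agonist; % is set by controls: 0 for no effect and ±100 for the full control effect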). To be noted: HEK293T RXRa-UAS-bla, beta-lactamase ratio, antagonist mode; measured here: W530 green channel, cytotoxicity proxy. The essentials:
(§1)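 Beta-lactamase reporter inhibition, read as CCF4 fluorescence ratio (ex 405, em 460/530 nm) after 2 h at RT. HEK293T UAS-bla cells, 2500/well, were stimulated with 9-cis-RA at 500 or 100 nM final alongside test compound for 18 h at 37 C.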

Assay [14] addresses Retinoic acid receptor RXR-alpha (Homo sapiens) (UniProt P19793). Described as above. As to conditions: HEK293T RXRa-UAS-bla, beta-lactamase ratio, antagonist mode. The method, boiled down: as §1
Assay [15] can be described thus: qHTS assay for environmental chemicals that activate the Aryl hydrocarbon Receptor (AhR) signaling pathway (AID 651777). Note: % of control where 0% means no effect; nearly all actives have a fitted effect of over 15% in size. As to conditions: 1A2-DRE human hepatoma cells, luciferase, 24 h; activation: stronger effect = higher value. The essentials: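 Induction of CYP1A2 transcription through AhR is detected by luciferase in 1A2-DRE hepatoma cells. Compounds or DMSO act for 24 hr at 37 C before a 30 min One-Glo step at room temperature.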

Assay [16] is described as follows: Cell Viability - HepG2 (AID 433; calls by dose curve;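 note: potency is the fitted concentration of half-maximal effect; cells exposed to compound for 40 hours; potency for ATP loss meaning cytotoxicity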). To be noted: qHTS. The method, boiled down:
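HepG2 hepatocellular carcinoma cells (1500/well) were treated with compounds for 40 h at 37 °C in complete medium; intracellular ATP was read by CellTiter-Glo luminescence. Data were normalized to DMSO and 100 uM tamoxifen, and AC50 came from Hill fits.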

Assay [17] in a line: Cellular Toxicity (caspase-3) Jurkat (AID 655).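 Note: cells exposed to compound for 16 h at 37 °C before reading.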 As to conditions: Jurkat caspase-3 activation, luminescence; caspase-3 activation: at 92.2 µM (top of the series), DMSO = 0%, tamoxifen = 100%. The method, boiled down: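 Jurkat cells (5000/well) in complete medium were treated with compounds for 16 hr at 37 °C, then Caspase-Glo 3/7 luminescence was read after 20 min at room temperature. Data normalized to DMSO (basal) and 100 uM tamoxifen (100%); AC50 from Hill fit.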

Assay [18] can be described thus: Cell Viability - LYMP2-020 (AID 986). Note: nearly all actives have a fitted effect of over 55% in size. Note: potency is the fitted concentration of half-maximal effect. The method, boiled down: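 Seed 2500 cells per well and incubate 5 hr at 37 C. Add compounds at a concentration series and incubate 24 hr at 37 C. Add CellTiter-Glo, wait 30 min at RT, read luminescence, and fit a Hill curve for AC50.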
Assay [19] can be described thus: Cell Viability - LYMP1-002 - Assay at 16 hr (AID 948).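 Note: 0% = DMSO alone and full effect = 92 µM tetraoctylammonium bromide.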 The method, boiled down: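 Human lymphoblastoid cells (LYMP1-002), 2500/well, were preincubated 5 hr at 37 C, then exposed to compounds for 16 hr at 37 C in complete medium. Cellular ATP was read by CellTiter-Glo luminescence after 30 min at room temperature; AC50 from Hill fits.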
A short description of assay [20]: Cell Viability - LYMP2-002 (AID 977).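 Note: compound exposure lasted 24 h at 37 °C; plate controls were DMSO only for no effect and 92 µM tetraoctylammonium bromide for full effect.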 The method, boiled down: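 In this qHTS viability screen, 2500 human lymphoblastoid cells per well receive compound for 24 hr at 37 C, and luciferase-based ATP luminescence gives the viability signal. Tetraoctylammonium bromide serves as positive control.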

Where “and” joins values, the source holds several entries; their conditions need not be identical. Identical values can stand only once. Inconclusive results are not listed. Calls of active or inactive are those of the source. Unless noted, calls come from the whole dose curve; as a rule, active = well fitted curve in the direction sought with a large enough effect; inconclusive = small, poorly fitted or top-dose-only effect, or another doubt; inactive = no such curve, though single readings can be large; an effect the other way counts as inactive or inconclusive.

Chain of Retinoic acid receptor RXR-alpha (Homo sapiens) (P19793 whole entry, looked up): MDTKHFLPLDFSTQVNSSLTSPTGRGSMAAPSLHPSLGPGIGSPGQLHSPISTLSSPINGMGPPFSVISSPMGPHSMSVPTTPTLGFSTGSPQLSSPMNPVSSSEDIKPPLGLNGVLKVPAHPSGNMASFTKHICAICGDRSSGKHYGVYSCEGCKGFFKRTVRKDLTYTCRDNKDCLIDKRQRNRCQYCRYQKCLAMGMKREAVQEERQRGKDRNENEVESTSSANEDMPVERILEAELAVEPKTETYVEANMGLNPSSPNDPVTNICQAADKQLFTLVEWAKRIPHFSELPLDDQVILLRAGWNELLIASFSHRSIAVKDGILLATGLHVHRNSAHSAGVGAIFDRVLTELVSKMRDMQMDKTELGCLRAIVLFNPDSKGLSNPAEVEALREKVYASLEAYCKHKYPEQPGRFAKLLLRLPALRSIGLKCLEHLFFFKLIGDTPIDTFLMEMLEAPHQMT

Consider `CC1=C(/C=C/C(C)=C/C=C/C(C)=C/C=O)C(C)(C)CCC1`, for which the Potency was 31.6 µM (active) in [1]; 50.1 µM (active) in assay [2]; 63.1 µM (active) in assay [3]; 50.1 µM (active) in assay [4]; 50.1 µM (active) in assay [5]; 39.8 µM (active) in assay [6]. For the same compound, the Potency in [7] is 50.1 µM (active); in [8], 50.1 µM (active); in [9] it was 50.1 µM (active); in [10], 39.8 µM (active); in assay [11] it was 50.1 µM (active); in assay [12] it was 50.1 µM (active). Besides, the results for the max response in [13] and in assay [14] were -0.803% and -29.6% (inactive), respectively. For the same compound, the activation in assay [15] was 4.9% (inactive).

`CC/C=C/C/C=C/C/C=C/CCCCCCCC(=O)OCC`: the Potency in [16] is > 92 µM (inactive); in assay [2], 31.6 µM (active); in [4] it was 50.1 µM (active); in assay [5] it was 50.1 µM (active); in assay [6], 50.1 µM (active); in [7], 39.8 µM (active). The Potency in assay [8] is 50.1 µM (active); in assay [9], 39.8 µM (active); in assay [18] it was 39.8 µM (active); in assay [10] it was 25.1 µM (active); in [11] it was 50.1 µM (active). Moreover, the Potency entry in [1] and in assay [17] was “inactive” each time. Also, in [15], the activation is 0.56% (inactive).

For the compound `O=C(O)/C=C/c1ccc(/C=C/C(=O)O)cc1`, the Potency in [16] was > 92 µM (inactive). For the same compound, the Potency entry in [1], in [17], in assay [19], in assay [2], in assay [3] and in [4] was “inactive” throughout. The Potency entry in [5], in [20], in assay [6], in [7], in assay [8] and in assay [9] was “inactive” in each case. In addition, the Potency result in [18], in [10], in [11] and in assay [12] was “inactive” throughout. Further, the max response is -0.222% in assay [13] and 14.1% (inactive) in [14]. In [15], the activation is 0.407% (inactive).

For the compound `S=C(NC1CCCCC1)NC1CCCCC1`, the Potency result in assay [1], in assay [17], in [19], in assay [2], in assay [3] and in [4] was “inactive” each time. In addition, the Potency entry in assay [5], in assay [20], in assay [6], in [7], in [8] and in assay [9] was “inactive” throughout. Also, the Potency entry in [18], in assay [10], in [11] and in [12] was “inactive” throughout. Further, the max response in assay [13] is -2.99%; in [14], -14.3% (inactive). Besides, in assay [15], the activation is 5.57% (inactive).

Take `c1ccc2c(c1)ccc1ccccc12`: in assay [16], the Potency is > 92 µM (inactive). For the same compound, the Potency entry in assay [1], in [17], in [19], in assay [2], in [3] and in assay [4] was “inactive” throughout. The Potency result in assay [5], in [20], in assay [6], in assay [7], in [8] and in assay [9] was “inactive” in each case. The Potency entry in assay [18], in [10], in assay [11] and in assay [12] was “inactive” each time. Moreover, the max response is -0.251% in assay [13] and 9.87% (inactive) in assay [14]. The activation in [15] was 0.646% (inactive) and 0.0503% (inactive).

Take `O=Nc1ccc(Nc2ccccc2)cc1`: the Potency in [16] was > 92 µM (inactive). Also, the Potency entry in assay [1] is “inactive”.

As to `O=C=Nc1ccc(Cl)c(Cl)c1`, the Potency entry in assay [19], in [2] and in [11] was “inactive” each time. For the same compound, the max response in [13] came out at 26.4%. Besides, the Potency in [14] was 14.1 µM (active).

Consider `CN(C)c1ccc(C(=N)c2ccc(N(C)C)cc2)cc1`, for which the Potency in [16] was 57 µM (active); in assay [7], 39.8 µM (active); in [8] it was 39.8 µM (active); in assay [18], 39.8 µM (active); in assay [10] it was 39.8 µM (active). The activation in assay [15] was 13.1% (inactive).

For the origin of these results see PubChem BioAssay (NCATS).
